# Screening results as filed in PubChem.
# Shown are actives, neighbours in structure and some others; about 14% of the full set was active somewhere.
# HCV inhibitor: inhibitors of hepatitis C virus infection. 340,000 tested, 3.4% active. Huh7.5.1 HCVcc-Cre infection, luciferase reporter, 44 h. Potency, µM (titrated, usually from 41.8 µM), for the others: top-dose activity change, negative = inhibition, hits mostly inhibitors; further: potency means the concentration at half of the fitted maximal effect
#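 Seed cells (1,000/well) for 4 h; treat with compound and infect with HCVcc-Cre, moi about 0.5. Incubate 44 h, then detect luciferase activity.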
# Pf growth 48h: P. falciparum growth inhibition at 48 hours (one generation); Potency, µM (series often up to 28.7 µM), for the others: top-dose activity change, negative = inhibition, actives largely listed as inhibitors; P. falciparum luciferase growth in erythrocytes, 48 h; 310,000 tested, 5.9% active; further: potency means the concentration at half of the fitted maximal effect
#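 Erythrocytes infected with P. falciparum carrying an integrated firefly luciferase reporter (2% hematocrit, 0.1% parasitemia final) were exposed to compounds in RPMI 1640 with 0.5% Albumax at 37 C, 5% CO2. Growth inhibition was scored as reduced luminescence.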
# MARV entry inh: inhibitors of Marburg virus binding or cell entry. AID 540276. Marburg virus pseudotyped entry inhibition, cell reporter. 300,000 tested, 1.8% active. Potency, µM (doses to about 37.8 µM), inactives show top-dose activity change, negative = inhibition, actives largely listed as inhibitors; calls by dose curve; tested in HEK293 cells; further: potency means the concentration at half of the fitted maximal effect
# LASV entry inh: blocks Lassa virus binding to or entry into cells; Lassa virus pseudotype entry inhibition, cell reporter; Potency, µM (doses to about 37.9 µM), for the others: top-dose activity change, negative = inhibition, usual class: inhibitors; 300,000 tested, 1.2% active; calls by dose curve; tested in HEK293 cells; further: potency means the concentration at half of the fitted maximal effect; nearly all actives have a fitted effect of over 50% in size
# Pf growth 96h: P. falciparum growth inhibition at 96 hours; P. falciparum luciferase reporter growth, 96 h; Potency, µM (doses to about 28.7 µM), for the others: at the top dose activity change, negative = inhibition, usual class: inhibitors; 320,000 tested, 6.9% active; AID 504834; further: potency means the concentration at half of the fitted maximal effect
#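 Two parasite generations (96 h, 37 C, 5% CO2) of compound exposure in infected erythrocytes (0.05% parasitemia, 2% hematocrit). Luciferase-reporter P. falciparum; decreased luminescence indicates inhibited growth, aimed at apicoplast-acting delayed death.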
# HCMV inh: blocks human cytomegalovirus replication; HFF cells, HCMV-luciferase reporter, 72 h; active compounds read low; activity change, negative = inhibition, % at 57.5 µM; 410,000 tested, 4.5% active; in the data active means activity change below about -60%; inconclusive means no clear call, values can overlap the other calls; inactive means above about -39%
#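 Cell-based, HFFs, 1000 cells/well, 16 h 37C; cpds in DMSO + HCMV-luc, MOI 1 PFU/cell; 72 h 37C; OneGlo luminescence after 5 min RT; norm. to buffer vs Salinomycin 10uM.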
# * marks the source's active call; other numbers are inactive results; ? = inconclusive; nt = no result given; [ ] = remark or other dose. Unless noted, the call rests on the fitted dose curve; in most records, active means well fitted inhibition curve with a large enough effect; inconclusive means small, poorly fitted or top-dose-only effect, or another doubt; inactive means no such curve, though single readings can be large or run the other way. On the % scale 0 is the no-effect control and ±100 the full control effect.
SMILES,HCV inhibitor,Pf growth 48h,MARV entry inh,LASV entry inh,Pf growth 96h,HCMV inh
CCOC(=O)c1c(NC(=O)c2cc(OCC)c(OCC)c(OCC)c2)sc2c1CCCCC2,nt,nt,nt,23%[46.1 µM],nt,22
COCCNc1ccc(-c2nc(-c3ccccn3)no2)cc1[N+](=O)[O-],nt,nt,9%[46.1 µM],-14%[46.1 µM],nt,107
CNC(=O)CN(c1ccc(C23CC4CC(CC(C4)C2)C3)cc1)S(C)(=O)=O,4%,?,?,-6%,5%,-60*
COc1cccc(C(c2nnnn2Cc2ccccc2)N2CCC(n3c(=O)[nH]c4ccccc43)CC2)c1OC (stereo not drawn),nt,nt,nt,nt,nt,-70*
COc1ccc(NC2CCCN(C(=O)C3(C)CCCCC3)C2)cc1 (stereo not drawn),2%,?,nt,nt,39%,-9
CCCn1c(=O)c(C(=O)NCc2ccccc2OC)c(O)c2ccccc21,-11%,13%,nt,nt,?,10
COc1cc2c(cc1NC(=O)Nc1ccccc1)oc1ccccc12,5µM*,-10%,-4%,-19%,28%,-28
CC(=O)[C@H]1CC[C@H]2[C@@H]3C=CC4=CC(=O)CC[C@@]4(C)[C@@H]3CC[C@]12C,0.56µM*,?,nt,nt,1%,17
CC(C)C(=O)Nc1ccc(N2CCN(c3ccc(F)cc3)CC2)cc1,4%,37%,9%[46.1 µM],16%[46.1 µM],3%,5
O=P1(NCCCn2cc[n+](Cc3nc4ccccc4[nH]3)c2)C=C(c2ccccc2)OC(c2ccccc2)=C1,-11%,12µM*,10%[46.1 µM],-15%,2.3µM*,-24
O=C1OCCC1Sc1nnc(-c2ccc(Cl)cc2Cl)o1 (stereo not drawn),9%,37%,5µM*,?,112%,-30
O=C(Nc1nonc1-c1ccc(F)cc1)c1ccco1,16%,17%,nt,nt,22%,?
CCCNC(=O)Nc1ccc2c(c1)OC[C@H](C)N(C(=O)C1CCCCC1)C[C@@H](C)[C@H](OC)CN(C)C2=O,nt,nt,nt,nt,nt,-9
Cc1ccsc1CN(C)c1ncnc2ccc(-c3ccoc3)cc12,nt,nt,nt,nt,nt,-17
Cc1ccc(-c2nc3c4ccccc4n(CC(=O)NCc4ccc(F)cc4)c(=O)n3n2)cc1,nt,nt,nt,11%[46.1 µM],nt,-11
CCOC(=O)[C@H]1[C@H]2COc3ccc(Cl)cc3[C@@H]2N2C(=O)c3ccc(C)cc3NC(=O)[C@@]12C,?,?,nt,nt,?,-20
COc1ccc(Nc2cc3c(cn2)cc(-c2cnn(C)c2)n3Cc2ccccc2)cc1OC,nt,nt,nt,nt,nt,-8
COc1ccc(-c2ccc(CN3C(C(C)C)C(=O)N(Cc4cn(CC5CCCCC5)nn4)CCS3(=O)=O)cc2)cc1 (stereo not drawn),nt,nt,?,nt,nt,11
O=[N+]([O-])C(/C=C(\Cl)[N+](=O)[O-])=C(N1CCCCC1)N1CCCCC1,-22%,?,?,-25%[46.1 µM],1.2µM*,-15
CC(C1=C(CCN(C)C)Cc2ccccc21)c1ccccn1 (stereo not drawn),14%,nt,?,4%[46.1 µM],nt,-38
C=CCN1C=C2C(=O)C(C)(OC(=O)CCC(=O)OC)C(=O)C=C2C=C1C1CC1 (stereo not drawn),0%,7.4µM*,nt,nt,2.6µM*,40
COc1cccc(CNC[C@H]2O[C@@H](n3ccc(N)nc3=O)[C@H](O)[C@@H]2O)c1OCc1ccc(F)cc1Cl,nt,nt,nt,nt,nt,-5
CC(C)(C)OC(=O)N1CCC(N2CCN(Cc3ccccc3)C(=O)C2=O)CC1,nt,nt,nt,-8%[46.1 µM],nt,16
CC(=O)Nc1ccc(NC(=O)CN(c2ccc(C34CC5CC(CC(C5)C3)C4)cc2)S(C)(=O)=O)cc1,?,2%,2%,?,-17%,13
O=C(c1cc2ccccc2cc1O)N1CCN(c2cccc(Cl)c2)CC1,5%,?,16%,9%[46.1 µM],12µM*,-25
SMILES,HCV inhibitor,Pf growth 48h,MARV entry inh,LASV entry inh,Pf growth 96h,HCMV inh
C=CCn1c(O)c(N=NC(=S)Nc2ccc(OC)cc2)c2ccccc21,?,10µM*,?,?,0%,-72*
CC(C)C[C@H]1COc2c(Cl)cccc2S(=O)(=O)N1,nt,nt,nt,0%[46.1 µM],nt,-16
COCCN1CN=C(Nc2nc(C)c3ccc(C)cc3n2)NC1,nt,2.1µM*,2%,nt,3%,nt
CCOC(=O)c1cccc(NC(=O)N2CC=C(c3c[nH]c4ccccc34)CC2)c1,nt,nt,nt,?,nt,0
CCC1CN(C(=O)Nc2cc(C)cc(C)c2)c2ccccc2O1 (stereo not drawn),nt,nt,nt,?,nt,-10
O=C(c1ccccc1)N(c1ccccc1)c1nccc2ccccc12,1%,nt,nt,nt,nt,-37
CC(C)(C)NS(=O)(=O)c1ccc(CCC(=O)NCc2ccco2)cc1,9%,-28%,-2%,18%,12µM*,43
CCc1ccc(NC(=O)CSc2nc(C)c(C(=O)Nc3ccccc3)c(-c3ccc(OC)c(OC)c3)c2C#N)cc1,nt,nt,nt,0%[46.1 µM],nt,-2
CCc1cccc2cc3c(N)c(C(=O)Nc4ccc(S(=O)(=O)N5CCCC5)cc4)sc3nc12,?,12µM*,?,?,?,-27
CC(C)(C)n1cc(C(=O)c2ccccc2)cc1-c1ccccc1,?,12µM*,nt,nt,?,-27
O=C(NNc1ccccc1Br)C(O)(c1cccc(C(F)(F)F)c1)c1cccc(C(F)(F)F)c1,?,2.6µM*,?,?,2.3µM*,-99*
COc1cc2c(cc1OC)CN(C(=O)c1cccc(S(=O)(=O)N3CCc4ccccc43)c1)CC2,?,10µM*,4µM*,4µM*,12µM*,?
CCn1cc(C(=O)NC2CCCCC2C)c(=O)c2ccc(C)nc21 (stereo not drawn),-16%,1%,6%,-17%,12µM*,21
COc1cc(OC)c(N(C)S(=O)(=O)c2cccc(C(=O)NC(C)C3CC4CCC3C4)c2)cc1Cl (stereo not drawn),?,-7%,?,?,2.6µM*,-30
CCOc1ccc(-c2c(C)nn3c(C)c(C(=O)Nc4cc(C)cc(C)c4)cnc23)cc1OCC,nt,nt,nt,25%[46.1 µM],nt,5
Cc1ccc(NC(=O)CN(C)C(=O)c2ccc(NC(=O)CC3SC(N4CCCC4)=NC3=O)cc2)cc1 (stereo not drawn),-9%,-9%,7%[46.1 µM],19%,?,4
C=CCc1cccc(CNc2nc3ccccc3n2CCC)c1O,?,12µM*,?,1%,nt,-32
CC(=O)OC(c1nc2ccccc2c(=O)n1C1CC2(OC1=O)c1ccccc1N1C(=O)C(C)(C)N(O)C12)C(C)C (stereo not drawn),?,2.1µM*,nt,nt,10µM*,-11
Cc1ccc(S(=O)(=O)N2CC3(O)CN(C(=O)OC(C)C)N(C(=O)OC(C)C)CC3(OC(=O)NCC3CCCCC3)C2)cc1 (stereo not drawn),nt,nt,nt,nt,nt,10
Cc1cccc(-n2ncc3c(N4CCCCCC4)ncnc32)c1,nt,nt,nt,-5%[46.1 µM],nt,-61*
CCOC(=O)c1ccc(S(=O)(=O)N2CCC(C(=O)N3CCN(c4ccccc4OC)CC3)CC2)cc1,10µM*,nt,-19%,-13%,nt,4
CCN1C2=C(C=C/C1=C1\C(=O)N(C)C(=S)N1C1CCCCC1)CCCC2,nt,nt,2%[46.1 µM],nt,nt,nt
